This is a sample that favours compounds with a hit; in the whole collection about 5.3% have one here.
TDP1 block – TDP1 (human) enzyme inhibition. 350,000 tested, 0.28% active. Q9NUW8. Potency, µM (top dose mostly 130 µM), for inactives: top-dose activity change, negative = inhibition, hits mostly inhibitors. recombinant TDP1, AlphaScreen DNA substrate cleavage; note: potency is the fitted concentration of half-maximal effect; % is set by controls: 0 for no effect and ±100 for the full control effect; nearly all actives have a fitted effect of over 40% in size
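Tdp1 1 nM final; 15 min RT w/ cpd; substrate 15 nM, 5 min; beads 10 ug/ml, 10 min; AlphaScreen read. Neg ctrl: no enzyme.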
CtBP-E1A inh – inhibitors of CtBP/E1A interaction. AlphaScreen GST-E1A/His-CtBP binding, 1536-well; active compounds read low. activity change, % (concentration not given with the values). 340,000 tested, 0.49% active. AID 651724; in the data active = activity change below about -65%; inconclusive = mostly about -30% to -63%; note: % is set by controls: 0 for no effect and ±100 for the full control effect
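GST-E1A and His-tagged CtBP (125 nM each as 5X stock) were preincubated with pin-transferred compound for 2 h at 37 °C in the dark, then glutathione donor and nickel acceptor beads were added for 1 h before AlphaScreen reading.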
HP1b binding inh – blocks HP1-beta chromodomain binding to methylated histone tails; AID 540317; Potency, µM (series often up to 114 µM), for the others: top-dose activity change, negative = inhibition, actives largely listed as inhibitors; P83916; AlphaScreen HP1-beta / biotin-H3K9me3 peptide binding; 390,000 tested, 0.56% active; note: potency is the fitted concentration of half-maximal effect; nearly all actives have a fitted effect of over 70% in size
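Compound inhibition of the preformed complex between 50 nM HP1-beta and 50 nM biotinylated H3K9me3 peptide was read by AlphaScreen. Buffer was PBS pH 7.4 with 0.01% Tween-20. Incubations ran 30 min at room temperature, with 10 ug/mL donor/acceptor beads.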
JMJD2A Tudor – inhibitors of human JMJD2A Tudor domain; O75164; 390,000 tested, 4.4% active; AlphaScreen JMJD2A-Tudor / H3K4me3 peptide binding; Potency, µM (doses to about 114 µM), without a hit: at the highest dose activity change, negative = inhibition, hits mostly inhibitors; note: potency is the fitted concentration of half-maximal effect; % is set by controls: 0 for no effect and ±100 for the full control effect; nearly all actives have a fitted effect of over 50% in size
Six1-Eya2 blk – Six1/Eya2 interaction inhibition; Q15475+O00167; AlphaScreen GST-Six1/His-Eya2 binding, biochemical; active compounds read low; activity change, % (concentration not given with the values); 360,000 tested, 0.56% active; in the data active = activity change below about -65%; inconclusive = mostly about -30% to -63%; note: % is set by controls: 0 for no effect and ±100 for the full control effect
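Homogeneous AlphaScreen proximity assay pairing GST-Six1 with His-tagged Eya2 (added as 5X mix: 250 nM and 500 nM) in 50 mM Tris pH 8.0, 300 mM NaCl, 1 mM TCEP. Glutathione donor and nickel acceptor beads; 1 h, 37 °C, dark.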
BAZ2B inh – inhibitors of human BAZ2B bromodomain. 360,000 tested, 4.4% active. Q9UIF8. Potency, µM (doses to about 114 µM), inactives show at the top dose activity change, negative = inhibition, hits mostly inhibitors. AID 504333. AlphaScreen BAZ2B-H3K14Ac peptide displacement; note: potency is the fitted concentration of half-maximal effect; % is set by controls: 0 for no effect and ±100 for the full control effect; nearly all actives have a fitted effect of over 60% in size
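AlphaScreen displacement: compounds (up to 110uM) incubated 30 min at room temperature with a preformed 50 nM BAZ2B/50 nM biotinylated H3K14Ac peptide complex in PBS pH 7.4 with Tween-20. Donor and acceptor beads at 10 ug/mL final added, 20 min light-protected before reading.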
Active calls of the source: *; u = inconclusive; x = no result given; [ ] = another dose, or the depositor's remark. Unless noted, calls come from the whole dose curve; as a rule, active = well fitted inhibition curve with a large enough effect; inconclusive = small, poorly fitted or top-dose-only effect; inactive = no such curve, though single readings can be large or run the other way.

SMILES	TDP1 block	CtBP-E1A inh	HP1b binding inh	JMJD2A Tudor	Six1-Eya2 blk	BAZ2B inh
Cc1ccc(S(=O)(=O)c2nnn(-c3ccc(F)c(Cl)c3)c2N)cc1	9%	x	58%	-13%	x	-1%
CC1CCCN(C(=O)N2c3ccccc3Sc3ccccc32)C1 (stereo not drawn)	2%	17	31%	6%	3	-3%
O=C(c1ccc(S(=O)(=O)N2CCCC2)cc1)N1CCCCC1	13%	-6	9%	-6%	-5	-3%
C1COCCNCCOCCOCCOCCN1	-4%	-7	9%	-16%	5	8%
CC(NCCOCCOc1ccccc1)c1ccccc1 (stereo not drawn)	5%	-3	32%	13%	2	0%
Cc1cc(O)c(C)c2c1CC[C@H]1[C@H](C)C(=O)O[C@H]21	7%	x	x	x	x	x
CC1=CC(C)(C)N(C(=O)CSc2nncn2C)c2ccccc21	-2%[56.1 µM]	38	27%	-7%	0	8%
COc1cc(C#Cc2c(-c3cncn3C)n(C)c3ccc(-c4ccc(OC)nc4)cc23)cc(OC)c1	5%	-25	-11%	14µM*	-1	40µM*
O=c1cc(O)c2sc3nc(-c4cccnc4)cc(C(F)(F)F)c3c2[nH]1	-3%	-3	-10%	u	u	56µM*
CSc1ccc(CN2CCN(Cc3ccc([N+](=O)[O-])cc3)CC2)cc1	-2%	-24	u	u	u	28µM*
COc1ccccc1NC(=O)CSc1nnc(-c2ccccn2)n1Cc1ccco1	10%	-25	-15%	56µM*	-25	u
C/C(CCc1oc2ccc(Cl)cc2c1-c1ccc(C)o1)=N\O	5%	-10	u	89µM*	-12	u
Cc1ccc(CNC(=O)CN(c2ccc(C(C)C)cc2)S(=O)(=O)c2c(C)n[nH]c2C)cc1	5%	x	8%	-32%	x	x
Cc1ccc(N2CC(NC(=O)c3cc4ccccc4o3)CC2=O)cc1 (stereo not drawn)	5%	x	63%	-19%	x	1%
Cc1ccc(C)c(N2CCN(S(=O)(=O)c3ccc4[nH]c5c(c4c3)CCCCC5)CC2)c1	2%	x	-3%	u	x	-17%[57.1 µM]
O=C(N/N=C/c1ccco1)c1cccc(N2Cc3ccccc3C2)c1	x	-4	u	28µM*	-22	50µM*
COCCCn1c(C(=O)N2CCOCC2)cc2c(=O)n3ccccc3nc21	4%	3	26%	-2%	1	-9%
CCOC(=O)c1cc(N)cc([N+](=O)[O-])c1	-2%	2	35%	5%	-2	-33%
O=C(c1ccc2nc(-c3ccco3)c(-c3ccco3)nc2c1)N1CCN(c2ncccn2)CC1	x	0	7%	89µM*	0	u
Oc1ccc(/C=N/N(Cc2ccccc2)c2ccccc2)c(O)c1O	10%	-10	u	56µM*	-17	28µM*
COc1ccc(CNC(=O)CCNS(=O)(=O)c2ccc3c(c2)CCCC(=O)N3)cc1	3%	x	46%	-10%	x	3%[57.1 µM]
C[C@@H](NC(=O)/C(C#N)=C/c1ccc(O)c(O)c1)c1ccccc1	17%[56.1 µM]	0	u	40µM*	-7	35µM*
CCOC(=O)c1cccc(NC(=O)c2ccc3c(Cl)c4c(nc3c2)CCC4)c1	4%	x	14%	-8%	x	-32%
O=C(CCC1N=C2c3ccccc3N=C(SCC(=O)Nc3ccc(F)cc3)N2C1=O)NCc1cccs1 (stereo not drawn)	4%	x	9%	-13%	x	-20%
COc1ccccc1-c1cc2nc(C)c(CCC(=O)NCCc3ccc(SC)cc3)c(C)n2n1	7%	x	19%	-20%	x	-12%
SMILES	TDP1 block	CtBP-E1A inh	HP1b binding inh	JMJD2A Tudor	Six1-Eya2 blk	BAZ2B inh
CSc1ccccc1NC(=O)c1noc2c1CCC2	16µM*	15	50µM*	50µM*	-3	40µM*
COc1ccc(-c2cc3nc(C)c(CCC(=O)NCc4ccccc4Cl)c(C)n3n2)c(OC)c1	3%	x	21%	-9%	x	-7%
Cc1ccc(-c2nnc(SCC(=O)NCc3ccccc3)o2)cc1	0%[12.3 µM]	x	24%	-8%	x	7%
CCCCC(=O)NC(c1ccc(N(C)C)cc1)c1ccc2cccnc2c1O (stereo not drawn)	x	-91*	u	18µM*	-70*	20µM*
CCOC(=O)c1cccc(NS(=O)(=O)c2ccc3[nH]c4c(c3c2)CCCC4)c1	6%	x	u	28µM*	x	40µM*
O=[N+]([O-])c1cccc(CN2CCN(c3cccc4[nH]ccc34)CC2)c1	x	-13	-29%	56µM*	-29	u
COc1ccc(N2CSC3=C(C#N)C(c4cccc(OC)c4OC)CC(=O)N3C2)cc1 (stereo not drawn)	7%	0	u	20µM*	-12	u
O=C1C(c2ccccc2)CN1Cc1ccccc1 (stereo not drawn)	x	12	x	x	0	x
Oc1ccc(-c2cn3c(n2)SCC3)cc1	7%	-2	1%	-28%	3	-11%
O=C(NCCS(=O)(=O)NCc1cccnc1)c1ccccc1	x	3	15%	-18%	10	9%
CCCCNc1c(-c2ccc(OC)c(SC(C)CC)c2)nc2cc(C)ccn12 (stereo not drawn)	6%	-16	1%	u	-22	x
Cc1ccc(CN2CCN(/N=C/c3cccnc3)CC2)cc1	7%	0	3%	-25%	3	-33%
O=C(/C=N/O)NCCCN1CCCCCC1	3%	7	17%	u	2	50µM*
CCn1c(SCC(=O)N/N=C/C=C/c2ccco2)nc2ccccc21	2%	-12	-9%	u	-16	45µM*
Cc1ccc2nc(NC(=O)CN(C)S(=O)(=O)c3ccc(Br)s3)sc2c1	6%	-4	19%	-23%	8	-23%
CCCCCCC(=O)N=Nc1c(O)[nH]c2ccc([N+](=O)[O-])cc12	2%	0	-11%	u	-3	-4%
CCOc1ccc(CC(=O)Nc2nnc3n2CCS3)cc1	-4%	x	-2%[57 µM]	56µM*	x	11%
O=S1(=O)C2CC3CCC2(CN1Cc1cccc(F)c1)O3 (stereo not drawn)	0%	x	12%	-15%	x	x
Cc1cccc(N2CCN(C(=O)C3CCN(c4ncnc5c4nc4n5CCCCC4)CC3)CC2C)c1 (stereo not drawn)	7%	-9	7%	-30%	-12	35µM*
CSc1nnc(CNS(=O)(=O)c2ccc(Br)cc2)n1C	2%	2	32%	0%	3	-12%
COc1ccc(NC(=O)c2ccc(-c3ccc(-c4noc(C)n4)cc3C)cc2)cc1N1CCN(C)CC1	19%[56.1 µM]	-26	u	45µM*	-5	35µM*
Cc1cccc(-n2c(-c3csc(C)c3)n[nH]c2=S)c1	7%	6	u	11µM*	-2	-33%

Bioassay records deposited in PubChem by National Center for Advancing Translational Sciences (NCATS).
